# Compound activity deposited in PubChem BioAssay by The Scripps Research Institute Molecular Screening Center.
# MOR-DOR inv ag = mu-delta opioid heterodimer inverse agonism | P35372+P41143 | cell-based MOR-DOR heterodimer luminescence | inhibition, % at 9.3 µM | hit rate 0.21% among 340,000 | AID 504357; in the data active = inhibition above about 22%, passing the limit was not always enough
# Target sequence (P35372 whole entry, looked up): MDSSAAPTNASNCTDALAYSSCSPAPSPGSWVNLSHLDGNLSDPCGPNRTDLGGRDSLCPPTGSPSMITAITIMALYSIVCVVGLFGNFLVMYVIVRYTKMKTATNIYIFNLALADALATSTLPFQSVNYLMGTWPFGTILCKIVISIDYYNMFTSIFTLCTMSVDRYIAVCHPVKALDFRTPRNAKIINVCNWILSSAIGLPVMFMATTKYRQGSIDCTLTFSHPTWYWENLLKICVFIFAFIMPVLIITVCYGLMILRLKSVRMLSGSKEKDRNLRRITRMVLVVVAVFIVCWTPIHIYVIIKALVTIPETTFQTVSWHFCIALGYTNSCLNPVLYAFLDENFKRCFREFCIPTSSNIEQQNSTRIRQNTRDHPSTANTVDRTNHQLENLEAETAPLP
# Target sequence (P41143 whole entry, looked up): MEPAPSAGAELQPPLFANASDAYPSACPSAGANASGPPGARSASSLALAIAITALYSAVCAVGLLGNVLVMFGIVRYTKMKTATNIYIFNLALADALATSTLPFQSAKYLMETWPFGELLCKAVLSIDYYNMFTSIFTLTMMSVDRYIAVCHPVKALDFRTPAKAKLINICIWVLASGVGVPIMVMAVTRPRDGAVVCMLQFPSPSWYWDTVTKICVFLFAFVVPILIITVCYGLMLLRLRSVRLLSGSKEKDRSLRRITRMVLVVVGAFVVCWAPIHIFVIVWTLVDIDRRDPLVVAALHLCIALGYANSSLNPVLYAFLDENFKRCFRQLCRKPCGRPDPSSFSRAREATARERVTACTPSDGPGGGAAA
# HTR5A inv ctr = HTR5A inverse agonism, opioid heterodimer counter-screen | AID 504634 | P47898 | hit rate 0.083% among 340,000 | HTR5A cell line, luminescence | inhibition, % at 9.3 µM; in the data active = inhibition mostly above about 23%, no sharp cut-off; inactive = mostly below about 18%
# MOR-DOR ag = agonists of human mu-delta opioid receptor heterodimerization; hit rate 0.3% among 340,000; activation, % at 9.3 µM; cells, OPRM1-OPRD1 heterodimerization, luminescence; P35372+P41143
# HTR5A ag = counter-screen for OPRM1-OPRD1 agonists: human HTR5A agonism | activation, % at 9.3 µM | HTR5A agonist assay, luminescence, cell-based | AID 504692 | hit rate 0.61% among 340,000; in the data active = activation mostly above about 9.5%, no sharp cut-off; inactive = mostly below about 7.6%
# MOR-DOR ag conf = confirmation of human OPRM1-OPRD1 heterodimerization agonists; shares compounds with MOR-DOR ag; cells, MOR-DOR heterodimerization, luminescence complementation; activation, % at 9.3 µM; hit rate 45% among 830; AID 504904
# HTR5A ag ctr2 = HTR5A agonism, opioid heterodimer counter-screen | shares compounds with MOR-DOR ag | HTR5A agonist counterscreen, cell luminescence | activation, % at 9.3 µM | hit rate 8% among 830; in the data active = activation above about 17%
# Numbers stand for hits; 0 = inactive; - = not tested or not shown. Only some compounds are listed: those with a hit (about 1.1% of all), similar ones and a draw of the others. Cut-off read from the data, not from the text of the source, unless noted: active = activation above about 18%; inactive = the rest.
SMILES,MOR-DOR inv ag,HTR5A inv ctr,MOR-DOR ag,HTR5A ag,MOR-DOR ag conf,HTR5A ag ctr2
Nc1c(N(Cc2ccccc2)C(=O)COc2cccc(Cl)c2)c(=O)[nH]c(=O)n1Cc1ccccc1,0,0,21,0,0,0
O=C(CSc1nc2ccccc2c(=O)[nH]1)c1ccc(O)c(O)c1,0,0,0,0,-,-
Cc1cc(NC(=O)CN2CCc3ccccc3C2)nc2c1c(=O)oc1ccccc12,0,0,517.6,0,0,0
O=c1c2ccc(Cl)cc2[nH]c(=S)n1Cc1cccnc1,0,0,62,0,54,0
O=C1Nc2ccccc2/C1=N\N1CCOCC1,0,0,0,0,-,-
Cc1cc(C2(c3ccc(O)c(C)c3)C(=O)Nc3ccccc32)ccc1O,0,0,19.9,0,0,0
CN(C)C(CNC(C(=O)Nc1ccc([N+](=O)[O-])cc1Br)c1ccccc1)c1ccccc1 (stereo not given),0,0,65.9,0,79.0,0
Cc1ccc2[nH]cc(CCNC(=O)c3ccc4c(c3)OCO4)c2c1,0,0,0,0,-,-
COc1cccc(C2c3[nH]c4ccccc4c3C[C@H]3C(=O)N(CCCOC(C)C)CC(=O)N23)c1 (stereo not given in full),0,0,18.2,0,0,0
Cc1nc2ccccc2n1CC(=O)c1ccccc1,0,0,0,0,-,-
CN(C)CCCN(C(=O)c1ccc(S(=O)(=O)N2CCCCCC2)cc1)c1nc2c(F)cc(F)cc2s1,0,0,55,0,111,0
Cc1cc(/C=C2\SC(=S)N(C)C2=O)c(C)n1-c1ccc(O)cc1,0,0,52,0,33,0
Cc1ccsc1C(=O)OCC(=O)NC1CCCC1,0,0,0,0,-,-
CCC(c1ccccc1)C(CC)c1cc(O)c(O)c(O)c1 (stereo not given),0,0,18,0,0,0
Brc1ccc(NC2=Nc3ccccc3CC2)cc1,0,0,26.3,0,229.9,0
CCOc1cc(C(=O)CSc2nnc(CNc3ccc(Cl)cc3)o2)ccc1NC(=O)CC,0,0,65.2,29.7,77.2,24.6
O=C(CSc1ccc(Cl)cc1)Nc1ccc(-c2nc3ccccc3[nH]2)cc1,0,0,32,13,171,0
CN(C)CCCN(C(=O)c1ccc(S(=O)(=O)N2CCc3ccccc32)cc1)c1nc2ccc(F)cc2s1,0,0,179,0,0,0
Cc1ccc(NC(=O)CSc2ncnc3ccccc23)cc1S(=O)(=O)N1CCCCCC1,0,0,0,0,-,-
CCC(=O)N1CCc2cc(S(=O)(=O)CCC(=O)N3CCN(c4ccc(C(C)=O)cc4)CC3)ccc21,0,0,0,0,-,-
Cc1oc2c(c1C(=O)c1ccc(Cl)cc1)C(=O)C(=O)c1ccccc1-2,0,0,0,0,-,-
COc1ccccc1CN1CCN(C(CC(C)C)c2nnnn2Cc2cccs2)CC1 (stereo not given),0,0,46,0,63,0
Cc1ccc(N2C(=O)c3ccccc3C2=O)nc1,0,0,0,0,-,-
C/C(=N/NC(=O)CNC(=O)c1ccccc1)c1ccc(C)cc1,0,0,0,0,-,-
Cc1cc(C)nc(S/C=C/C(=O)c2ccccc2F)n1,0,0,0,0,-,-
SMILES,MOR-DOR inv ag,HTR5A inv ctr,MOR-DOR ag,HTR5A ag,MOR-DOR ag conf,HTR5A ag ctr2
COc1ccc(C2NCCc3c2[nH]c2ccccc32)cc1COc1ccc(F)cc1 (stereo not given),0,0,20,0,24,0
N#CCCN(C(=O)c1ccc2c(=O)n3c(nc2c1)CCCCC3)c1ccccc1,0,0,0,0,-,-
C/C(=N\NC(=O)Cc1ccccc1)c1ccc(Br)s1,0,0,0,0,-,-
Cc1ccccc1CC(=O)Nc1sc(C(C)C)cc1C(=O)N1CCOCC1,0,0,0,0,-,-
C=CCn1c(SC2CCOC2=O)nc2scc(C3CC3)c2c1=O (stereo not given),0,0,0,0,-,-
Cc1ccnc(NS(=O)(=O)c2ccc(Oc3ccccc3)cc2)c1,0,0,0,0,-,-
O=C(Nc1cc(Cl)cc(Cl)c1)c1ccc(Cn2c(=O)[nH]c3ccsc3c2=O)cc1,0,0,25,0,0,0
O=C(COc1ccc(/C=N/NC(=O)c2cc3ccccc3o2)cc1Cl)Nc1ccccc1,0,0,41.1,0,0,0
CC[C@@H](C)[C@@H]1CN([C@@H](CN2CCC[C@H]2CN2C(N)=NC[C@H]2C(C)C)C(C)C)C(=N)N1CCc1ccc(Cl)c(Cl)c1,0,0,205.1,0,72.2,0
CC1=C(C(=O)Nc2nc3ccccc3s2)C(c2ccco2)C(C#N)=C(SCC(=O)NC2CCCCC2)N1 (stereo not given),0,0,26,0,0,0
CCOC(=O)CC(=O)CSc1nc(-c2ccc3c(c2)OCO3)cc(C(F)(F)F)c1C#N,0,0,0,0,-,-
COc1ccc(C(=O)O)cc1NC(=S)NC(=O)c1ccc(-c2ccc(Cl)cc2)o1,0,0,0,0,-,-
CCOC(=O)C1(CCc2ccccc2)CCN(Cc2ccc(O)cc2)CC1,0,0,0,0,-,-
CC1=NN(Cc2c(C)nn(Cc3ccccc3)c2C)C(C)(C)C1,0,0,0,0,-,-
CCC(C)c1ccccc1O (stereo not given),0,0,0,0,-,-
COc1ccc(C2Nc3ccccc3C(=O)N2Cc2ccco2)cc1CN1C(=O)c2ccccc2C1=O (stereo not given),0,0,0,0,-,-
COc1cccc(CNS(=O)(=O)c2ccccc2Br)c1OC,0,0,0,0,-,-
CCOC(=O)C1=CNS(=O)(=O)NC1CCc1ccccc1 (stereo not given),0,0,0,0,-,-
CCCCN(C(=O)C(C)Oc1ccc(Br)cc1)c1c(N)n(Cc2ccccc2)c(=O)[nH]c1=O (stereo not given),0,0,0,0,-,-
Cc1c(C(=O)NCC(c2ccco2)N(C)C)oc2c(Cl)cccc12 (stereo not given),0,0,32,0,20,30
COc1ccccc1N(C)S(=O)(=O)c1ccc(C(=O)Nc2ccc(C)cc2C)cc1,0,0,0,0,-,-
O=[N+]([O-])c1ccc(SNc2ccccc2)c([N+](=O)[O-])c1,0,0,20,0,0,0
CN(C)c1nc(SCCOC(=O)Nc2ccccc2)nc(N(C)C)n1,0,0,0,8.8,-,-
COC(C(=O)Nc1ccnn1C1CCN(Cc2ccc(C)s2)CC1)c1ccccc1 (stereo not given),0,0,0,0,-,-
Cc1ccc(-c2nc(NC(=O)c3nn(C)cc3[N+](=O)[O-])sc2C)cc1,0,0,0,0,-,-
CC[C@@H](C)[C@@H]1CN([C@@H](C)CN2CCC[C@H]2CN2C(N)=NC[C@@H]2Cc2ccccc2)C(=N)N1CCc1ccc(Cl)c(Cl)c1,0,0,0,0,-,-
Cc1ccc(C(=O)c2c(C)oc3c2C(=O)C(=O)c2ccccc2-3)cc1,0,0,34,14,0,0
